Screening data as filed in PubChem BioAssay.
ELG1 genotoxic: induces genotoxicity in HEK293T cells with luciferase-tagged ELG1 | 1.3% of 330,000 active | Potency, µM (doses to about 46 µM), for the others: at the highest dose activity change, positive = activation, actives largely listed as activators | AID 504466 | HEK293T ELG1-luciferase reporter, luminescence, 16 h; also: % of control where 0% means no effect; nearly all actives have a fitted effect of over 60% in size
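16 hr compound incubation (37 °C, 5% CO2) of HEK293T cells carrying luciferase-tagged ELG1; luciferase then measured by ONE-Glo luminescence after 30 min at RT.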
Rab9 promoter act: Rab9 promoter activation; Huh7 Rab9 promoter-luciferase reporter, luminescence, 24 h; 2.8% of 320,000 active; AID 485297; Potency, µM (highest dose often 9.22 µM), for inactives: at the highest dose activation, negative = inhibition, most hits filed as activators; also: % of control where 0% means no effect; nearly all actives have a fitted effect of over 60% in size
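Huh7 reporter line, Rab9 promoter upstream of luciferase. Compound exposure 24 h at 37 °C in reduced-serum medium with 10% FBS. Read-out: luminescence.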
FLuc modulator: inhibits or activates purified firefly luciferase, miR-21 counter-screen; P08659; purified FLuc, Km substrates, luminescence inhibition; Potency, µM (highest dose often 57.5 µM), for the others: top-dose activity change, negative = inhibition, usual class: inhibitors; 6.9% of 360,000 active; AID 588342;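 also: plate controls were vehicle for no effect and reference inhibitor for full effect; nearly all actives have a fitted effect of over 55% in size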
Target sequence (P08659 whole entry, looked up): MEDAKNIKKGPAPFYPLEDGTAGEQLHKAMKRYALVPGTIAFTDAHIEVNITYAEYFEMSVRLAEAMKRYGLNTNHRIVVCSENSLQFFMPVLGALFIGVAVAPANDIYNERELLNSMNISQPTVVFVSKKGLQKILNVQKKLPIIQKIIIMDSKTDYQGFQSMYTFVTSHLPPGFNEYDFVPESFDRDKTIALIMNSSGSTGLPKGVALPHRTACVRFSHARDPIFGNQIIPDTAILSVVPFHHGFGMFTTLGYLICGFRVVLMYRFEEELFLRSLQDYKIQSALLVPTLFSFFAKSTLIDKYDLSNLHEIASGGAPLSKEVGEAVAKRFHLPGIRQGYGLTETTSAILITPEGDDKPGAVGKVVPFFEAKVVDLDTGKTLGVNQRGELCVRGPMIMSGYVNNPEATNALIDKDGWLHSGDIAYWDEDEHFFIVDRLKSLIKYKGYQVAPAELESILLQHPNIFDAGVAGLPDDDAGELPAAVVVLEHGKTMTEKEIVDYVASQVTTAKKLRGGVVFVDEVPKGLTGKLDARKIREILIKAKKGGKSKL
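Biochemical qHTS of compounds, final roughly 60 µM downward over six points, against 10 nM purified firefly luciferase using Km concentrations of substrates (10 uM D-luciferin, 10 uM ATP) in Tris acetate pH 7.5 buffer; luminescence output.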
NPC1 promoter act: activators of NPC1 promoter; Huh7 NPC1 promoter luciferase reporter, 24 h; Potency, µM (highest dose often 9.22 µM), inactives show at the top dose activation, hits mostly activators; 2.4% of 320,000 active; also: % of control where 0% means no effect; nearly all actives have a fitted effect of over 60% in size
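In 1536-well qHTS, Huh7 cells harboring an NPC1 promoter–luciferase construct received compound for 24 h; activation was quantified by luminescence following luciferase reagent addition.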
Luc counter: blocks Kinase-Glo luciferase, a counter-screen artifact | Q27757 | Kinase-Glo luciferase, ATP luminescence, 8 min | Potency, µM (top dose mostly 38.3 µM), for inactives: at the top dose activity change, negative = inhibition, actives largely listed as inhibitors | 0.28% of 200,000 active | AID 1379; also: % is scaled to controls: 0 for no effect and ±100 for the full control effect; nearly all actives have a fitted effect of over 60% in size
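Inhibition of Kinase-Glo luciferase light generation was assessed at 10 uM ATP in pH 7.2 imidazole buffer, with luminescence measured after eight minutes at ambient temperature.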
SMN2 splice enh: SMN2 splice variant enhancement. HEK293 SMN2-luciferase splicing reporter, luminescence, 30-36 h. 2.8% of 210,000 active. Potency, µM (top dose mostly 46.1 µM), for the others: at the highest dose activity change, positive = activation, hits mostly activators; also: % of control where 0% means no effect; nearly all actives have a fitted effect of over 55% in size
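qHTS luciferase splicing reporter: luminescence rises when SMN2 exon 7 is included in transfected HEK293 cells. Compound exposure lasted 30-36 h at 37C, with 4.5 mM final sodium butyrate as control, followed by a ONE-Glo read.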
Active calls of the source: *; ? = inconclusive; nt = no result shown; [ ] = dose if it differs, or a comment. Only some compounds are listed: those with a hit (about 7.4% of all), similar ones and a draw of the others. Calls follow the shape of the dose curve; as a rule, active = well fitted curve in the direction sought with a large enough effect; inconclusive = small, poorly fitted or top-dose-only effect, or another doubt; inactive = no such curve, though single readings can be large; an effect the other way counts as inactive or inconclusive. Potency is read from the fitted curve at half-maximal effect.

SMILES	ELG1 genotoxic	Rab9 promoter act	FLuc modulator	NPC1 promoter act	Luc counter	SMN2 splice enh
Cc1cc(C)cc(NC(=O)NCc2noc3ccccc23)c1	nt	nt	-2%	nt	nt	nt
Cc1ccccc1OCC(=O)Nc1ccccc1-c1ccccc1	?	0.89µM*	4.8µM*	0.89µM*	?	?
O=C(NCCCN1CCN(c2ccccc2)CC1)c1nnc(Cc2ccc(F)cc2)o1	nt	nt	0%	nt	nt	nt
COc1cccc(CNC(=O)c2ccc3c(c2)N(C)C(=O)C2CCCCN32)c1 (configuration not stated)	nt	nt	-8%	nt	nt	nt
CCCc1ccc2oc(C(=O)N3CCCC3)c(C)c2c1	?	?	21µM*	23%	nt	nt
COc1ccc(CCNC(=O)c2cc(=O)c3cc(C)c(C)cc3o2)cc1OC	nt	nt	-1%	nt	nt	6%
COc1ccc(CNC(=O)C(=O)NCC(c2cccs2)S(=O)(=O)c2cccs2)cc1 (configuration not stated)	nt	nt	-11%	nt	nt	nt
Cc1ccc(Cn2c(=O)n(-c3cc(C)cc(C)c3)c(=O)c3oc4ccccc4c32)cc1	nt	nt	5%	nt	nt	nt
COc1ccc(C2SCC(=O)N2c2nc3ccccc3s2)cc1 (configuration not stated)	4%	1%	?	8%	5%	nt
CCN1CCc2c(sc(NC(=O)c3ccc(S(=O)(=O)N4CCCC(C)C4)cc3)c2C(=O)OC)C1 (configuration not stated)	nt	nt	-1%	nt	nt	nt
Cc1ccc(NC(=O)c2ccc3c(c2)OCCO3)cc1S(=O)(=O)Nc1cccc(Cl)c1	-4%	16%	17µM*	13%	-4%	nt
CC(=O)c1sc(N/N=C\c2ccc(Br)cc2)nc1C	?	?	5.4µM*	?	0%	?
CC(C)CSc1ccccc1NC(=O)c1sc2nc(-c3ccncc3)ccc2c1N	nt	nt	-1%	nt	nt	-2%
COc1ccc(/C=N\NC(=O)c2ccc(=O)[nH]n2)cc1O	0%	4%	-7%	0%	2%	5%
CCc1cc2c(=O)oc(-c3ccc(F)cc3)nc2s1	1%	12%	4.8µM*	2%	nt	nt
CSc1nc(-c2ccc(N(C)C)cc2)c(C#N)c(=O)n1C	?	?	12µM*	?	nt	nt
COc1ccc(-n2c(-c3ccc(F)cc3)cnc2SCC(=O)NCc2ccco2)cc1	?	14%	24µM*	0%	-5%	6%
CCSc1ncnc2c1sc1nc3c(cc12)COC(C)(C)C3	?	2.8µM*	2.7µM*	3.5µM*	2%	13µM*
O=C(Nc1ccon1)c1cc2c(s1)CCCCCC2	4.5µM*	3.5µM*	6µM*	3.2µM*	-1%	13µM*
O=C(NNC(=O)C12CC3CC(CC(C3)C1)C2)c1ccccc1O	1%	-28%	15µM*	-11%	nt	nt
CSc1n[nH]c(-c2ccc(C(F)(F)F)cc2)n1	?	?	17µM*	?	nt	nt
CCOc1ccc2oc(C(=O)Nc3ccc4c(c3)OCO4)c(C)c2c1	?	2.8µM*	5.4µM*	3.2µM*	nt	nt
COc1ccc(-c2cc(C(=O)N3CCN(c4ccccc4)CC3)c3ccccc3n2)cc1	2%	-9%	2.7µM*	-22%	-6%	13%
COc1ccc(COc2cccc(C=O)c2)cc1	-1%	?	24µM*	?	nt	nt
COc1ccc2nc3oc(C(=O)N4CCN(c5cc(C)ccc5C)CC4)cc3cc2c1	nt	nt	-17%	nt	nt	7%
C/C(=N/Nc1nc(C)cc(C)n1)c1ccc(Br)cc1	-13%	-14%	-4%	0%	nt	nt
Cc1ccccc1OC(=O)CSc1nnc(-c2cccs2)o1	nt	nt	5%	nt	nt	nt
CCOC(=O)c1n[nH]c(=O)c2ccccc12	4%	3%	-1%	-1%	nt	nt
CCOc1ccc2nc(N(Cc3cccnc3)C(C)=O)sc2c1	nt	nt	-12%	nt	nt	nt
